# Source: PubChem BioAssay
# Rows were chosen to be rich in hits. Some 3% of all compounds tested hit in one or more screens of this group.
# EWS-Fli inh – EWS/Fli-driven NR0B1 reporter inhibitors, primary screen, A673 cells, NR0B1 luciferase, luminescence, MLPCN library; inhibition, % at 12.6 µM; hit rate 0.67% among 350,000; AID 651661, 2012; viability-normalised;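 active = mean inhibition of at least 50% after viability correction, with every replicate also passing that limit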;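 note: firefly luciferase signal divided by Alamar Blue viability fluorescence both relative to DMSO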
# Peg3 prom inh – Peg3 promoter-driven luciferase inhibitors, primary screen, cell-based, HeLa, luciferase luminescence; hit rate 1.7% among 360,000; inhibition, % at 20 µM; HeLa PEG-Prom luciferase reporter, overnight; AID 588405, 2011;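 active = inhibition of at least 50% at 20 µM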
# ABHD5-PLIN5 inh – ABHD5-PLIN5 interaction inhibitors, primary screen, cell lysate, split luciferase complementation, luminescence; inhibition, % at 4 µM; AID 602281, 2012; Perilipin-5 (Homo sapiens) + 1-acylglycerol-3-phosphate O-acyltransferase ABHD5 (Homo …; Split G. princeps luciferase complementation, 4 h; hit rate 0.78% among 360,000;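 active = inhibition above the mean inhibition across every tested compound plus 3 SD, cut at about 22% in these data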;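 note: 0% = DMSO only wells and the 100% control is not disclosed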
# PAX8 inh HTS – inhibitors of PAX8-driven TPO luciferase reporter, primary screen, RMG-I cells, single concentration; inhibition, % at 12.6 µM; hit rate 1.2% among 360,000; SteadyGlo, 24 h;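 active = mean replicate inhibition at least 60% with every replicate also reaching 60%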;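 note: luciferase light reporting Pax8 driven TPO promoter activity; plate controls were median of neutral control wells for no effect and mitoxantrone controls for full effect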
# Shn3 3UTR inh – reduction of Shn3 3'UTR firefly luciferase signal, primary screen, Schnurri-3 inhibitor project, cell-based, Clone20 osteoblasts, set 2 | Clone20 osteoblast Shn3 3'UTR firefly luciferase, 24 h | inhibition, % at 12.5 µM | hit rate 0.52% among 360,000 | AID 588674, 2011;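 active = mean inhibition of at least 75% with every replicate also reaching 75%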;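 note: 0% = median of neutral control wells and 100% = pilot-screen positive control compound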
# TRPM1 prom inh – inhibitors of MITF-dependent TRPM1 promoter reporter, primary screen, cell-based, SK-MEL-5, single point, luciferase; SK-MEL-5 TRPM1 promoter luciferase, 24 h; inhibition, % at 12.5 µM; hit rate 0.83% among 330,000;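 active = mean inhibition across replicates of 60% or more, whatever share of single replicates reaches that level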
# ABHD5 PLIN5 conf – ABHD5-PLIN5 interaction inhibitors, confirmation, biochemical, luminescence. inhibition, % at 4 µM. AID 651612, 2012. hit rate 67% among 2,200. shares compounds with ABHD5-PLIN5 inh; in the data active = inhibition above about 23%;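 note: 0% = DMSO vehicle wells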
# HNF4 split-luc – HNF4 dimerization inhibitors, counter-screen for ABHD5-PLIN5 interaction inhibitor project, biochemical, split-luciferase complementation, luminescence; shares compounds with ABHD5-PLIN5 inh; AID 651674, 2012; hit rate 77% among 2,200; inhibition, % at 4 µM;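 active = mean inhibition across replicate wells exceeding the computed hit threshold, cut at about 13% in these data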;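 note: light from luciferase halves that rejoin when HNF4 fusion proteins dimerize; 0% = DMSO only wells and the 100% control is not given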
# * = called active by the depositor; ? = inconclusive; nt = no result given.
SMILES,EWS-Fli inh,Peg3 prom inh,ABHD5-PLIN5 inh,PAX8 inh HTS,Shn3 3UTR inh,TRPM1 prom inh,ABHD5 PLIN5 conf,HNF4 split-luc
O=C1OC(/C(=C\Nc2ccccc2)[N+](=O)[O-])c2ccccc21 (stereo not given),9,0,42*,3,-17,-12,7,26*
O=[N+]([O-])c1ccc2c(c1)oc1ccccc12,nt,-11,-1,-5,-6,3,nt,nt
COCCn1c(C)cc(C2=NNC(=Nc3ccccc3)SC2)c1C,nt,-120,-6,nt,-16,-10,nt,nt
Cc1csc(NC(=O)CSc2nnc(-c3ccc(Cl)cc3)n2N)n1,nt,2,-5,nt,1,8,nt,nt
CCC(=O)Nc1cccc(C(=O)/C=C/c2cccs2)c1,-34,-103,33*,-97,-26,-11,49*,37*
O=C1C(C2=NC(C(=O)O)C3C(=O)N(c4ccccc4)C(=O)C23)=C(O)c2ccccc21 (stereo not given),nt,15,2,6,2,-7,nt,nt
COc1ccc(/C=C2\CN(Cc3ccccc3)C/C(=C\c3ccc(OC)c(O)c3)C2=O)cc1O,62*,102*,72*,90*,96*,98*,93*,86*
COc1ccc(NC(=O)N(C)C[C@H]2OCCCC[C@@H](C)Oc3ccc(NS(=O)(=O)c4ccc(OC)cc4)cc3C(=O)N([C@H](C)CO)C[C@@H]2C)cc1,-7,nt,nt,-8,nt,nt,nt,nt
O=C(/C=C/c1cccnc1)c1cccc(O)c1,39,33,63*,26,-20,10,81*,90*
C=C1C(=O)[C@]23C[C@H]1CC[C@H]2[C@]1(C)[C@@H](O)CC[C@@](C)(C(=O)O)[C@H]1C[C@@H]3O,11,-8,31*,?,49,nt,33*,89*
CN1CCN(C(c2ccc(F)cc2)c2ccc3cccnc3c2O)CC1 (stereo not given),nt,-15,-3,nt,27,-11,nt,nt
CN(C)CCNC(=O)/C(=C/c1ccc(-c2ccc(Cl)cc2Cl)o1)NC(=O)c1ccccc1,nt,111*,35*,17,-17,95*,7,12
C[C@@H]1CCCCO[C@@H](CN(C)S(=O)(=O)c2ccc(F)cc2)[C@@H](C)CN([C@@H](C)CO)C(=O)c2cc(NC(=O)Nc3ccc(C(F)(F)F)cc3)ccc2O1,-14,nt,nt,36,nt,nt,nt,nt
COc1ccc(CN(C(=O)/C=C/C(=O)c2ccc(OC)cc2O)C(C(=O)NC2CCCCC2)c2ccncc2)cc1 (stereo not given),17,9,6,-9,-2,15,nt,nt
C[C@@H]1CN([C@@H](C)CO)C(=O)c2cc(-c3ccccc3)cnc2O[C@H]1CN(C)Cc1cccnc1,-12,nt,nt,nt,nt,nt,nt,nt
CCOC(=O)C1=C(C)N=c2s/c(=C3\C(=O)Nc4ccccc43)c(=O)n2C1c1ccc2c(c1)OCO2 (stereo not given),nt,24,27*,29,32,5,5,-14
C=C1C(=O)O[C@H]2[C@H]1[C@H](OC(=O)/C(C)=C\C)C[C@]1(CO1)[C@@H]1[C@H](OC(C)=O)C=C(C)[C@]21O,-3,14,25*,16,-22,3,46*,40*
CC(C)NC(=O)N(C)C[C@@H]1OCCCC[C@@H](C)Oc2ccc(NS(=O)(=O)c3ccccc3)cc2C(=O)N([C@H](C)CO)C[C@H]1C,3,nt,nt,-1,nt,nt,nt,nt
CCCCCNC(=O)C(c1cc2ccccc2o1)n1c(=O)c(-c2ccco2)nc2ccccc21 (stereo not given),-33,nt,94*,-28,nt,nt,85*,14*
Cc1nc2ccc3nc(NC(=O)c4ccc5c(c4)OCCO5)sc3c2s1,nt,-27,-2,nt,-12,-18,nt,nt
CO[C@@H]1CN(C)C(=O)c2cc(NC(=O)C3CC3)ccc2OC[C@H](C)N(C(=O)c2ccccn2)C[C@H]1C,-4,nt,nt,nt,nt,nt,nt,nt
Cc1ccc(NC(=O)c2nc(S(=O)(=O)Cc3ccccc3)ncc2Cl)cc1,61*,100*,72*,?,95*,95*,94*,102*
